This excerpt belongs to a sample that is enriched for hits.
Mac1 fbg inh = inhibitors of human CD11b/CD18 binding to fibrinogen | K562 CD11b/CD18 adhesion to fibrinogen, ATPlite luminescence; Mn2+ added to activate the integrin | inhibition, % at 10 µM | actives 0.54% (n = 93,000) | AID 1497;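 active means primary inhibition of 50% or more at 10 µM, then 40% or more on retest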
E coli WT exp = blocks growth of wild type E. coli BW25113; actives 0.15% (n = 98,000); growth inhibition, % at 100 µM; OD600 absorbance;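 active means growth inhibition above about 50% at one test dose, limit read from the data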;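 further: growth measured after 20 h incubation at 37 °C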
Cav32 inh = human Cav3.2 channel inhibition, primary screen; O95180; Cav3.2-expressing cells, Fluo-4 calcium fluorescence FDSS; stronger effect = lower value; B-score at 10 µM; actives 4% (n = 100,000); AID 449739;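 active means single-dose well whose peak fluorescence ratio is a statistical outlier from its plate by either plate-standardised score or position-corrected B-score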
Mac1 fbg enh = CD11b/CD18-fibrinogen binding enhancement. K562 CD11b/CD18 adhesion to fibrinogen, ATPlite luminescence. activation, % at 10 µM. actives 0.07% (n = 93,000). AID 1499;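 active means 10 µM primary screen giving 50% or more activity, confirmed by 40% or more on retest at that dose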
Starred values were filed as active, the others as inactive; / = no result given.

SMILES	Mac1 fbg inh	E coli WT exp	Cav32 inh	Mac1 fbg enh
CCOC(=O)c1cc(C)n(Cc2cccc(OC)c2OC)c1C	56*	-5	-2.6	-3
Cc1cccc(NC(=O)CN2C(=O)COc3ccc(Cl)cc32)c1	-16	/	-3.5	1
COc1ccccc1N1CCN(C(=O)c2ccc(C(C)(C)C)cc2)CC1	-6	-4	-5*	9
CCOC(=O)C(C(C)=O)C(c1ccc(OCCC(C)C)cc1)C(C(C)=O)C(=O)OCC (centres undefined)	/	/	-2.9	/
N[C@@H](Cc1ccc(O)cc1)c1nnc([C@H](CC(=O)O)NC(=O)C2CCNCC2)o1	/	/	0.87	/
CCN1C(=O)N[C@@H](c2cccs2)C(C(C)=O)=C1C	/	/	0.44	/
O=C(Nc1nc2ccccc2s1)c1ccc(OCC2CCCO2)cc1 (centres undefined)	73	/	/	-6
O=C(c1ccccc1)N(Cc1ccccc1)c1ccccn1	-8	-6	0.46	-4
S=C1NC[C@H](Cc2ccccc2)N1CCc1cccc2ccccc12	/	/	-1.1	/
Nc1c(C(=O)NCC2CCCO2)c2nc3ccccc3nc2n1-c1ccccc1 (centres undefined)	/	-5	-5.6*	/
COc1ccc(-c2noc(CCC(=O)N3CCN(c4cccc(C(F)(F)F)c4)CC3)n2)cc1	5	0	-4.8*	-2
Cc1cc(Nc2cnc3ccccc3n2)n(-c2ccccc2)n1	/	7	-4.6*	/
Cc1ccc(-n2c(Cc3ccccc3)nnc2SCC(=O)NNC(=O)Cc2ccccc2)cc1	/	8	-5.7*	/
O=S(=O)(Nc1nc2ccccc2nc1NCc1ccco1)c1ccccc1	12	1	-1.3	-2
CC1CCc2c(sc(Nc3nc4c(F)cccc4s3)c2C(N)=O)C1 (centres undefined)	61	/	/	11
CCOC(=O)c1ccccc1NC(=O)CSc1nnc(COc2ccccc2)n1CC	7	-9	-5.7*	-1
CN(c1ccccc1)S(=O)(=O)c1cccc(C(=O)OCC(=O)NCc2ccc3c(c2)OCO3)c1	22	/	/	3
CN(C)c1cccc(C(=O)n2cc(C(=O)c3cc(F)ccc3O)cn2)c1	-4	15	-3.9*	-3
COc1cccc(N2CCN(CC(=O)Nc3nnc(-c4ccccc4)s3)CC2)c1	60	-13	-5.2*	-4
O=[N+]([O-])c1cc(-c2csc(NC(CO)c3nc4ccccc4n3CCOCCO)n2)ccc1Cl (centres undefined)	/	/	0.14	/
C=CCn1c(SCC(=O)N2CC(=O)Nc3ccccc32)nc2scc(-c3ccccc3)c2c1=O	0	-4	-7.2*	26
O=C(OCC(=O)N1N=C(c2ccc(Cl)cc2)CC1c1ccco1)c1ccccc1O (centres undefined)	15	-20	-4.7*	-6
CC(c1ccccc1)C1C(C#N)=C(N)SC(N)=C1C#N (centres undefined)	4	-3	-5*	-7
O=C(COC(=O)C1(c2ccccc2F)CCCC1)N1CCN(C(=O)c2ccco2)CC1	-8	-3	0.43	0
O=C(NCc1ccccc1)c1ccc(-c2ccccc2F)o1	-6	4	-4.2*	9
SMILES	Mac1 fbg inh	E coli WT exp	Cav32 inh	Mac1 fbg enh
CN(C(=O)c1cccc(Nc2ccc(-c3ccc4c(c3)OCCO4)nn2)c1)C1CCCCC1	/	/	-3.8*	/
O=C(NCC1CCCO1)c1ccc(S(=O)(=O)N2CCC(c3nc4ccc(Cl)cc4[nH]3)CC2)cc1 (centres undefined)	/	/	0.076	/
CC(C)[C@H]1COCCS(=O)(=O)N1Cc1ccccc1	/	/	0.97	/
CCN(Cc1ccccc1)C(c1ccccn1)c1nnnn1C1CCCCC1 (centres undefined)	/	/	-4*	/
COc1ccc(/C(C)=N/OC/C(O)=C(\C#N)c2nc3ccccc3[nH]2)cc1	0	/	/	11
COc1ccc(-n2ccc(-c3nn(-c4cccc(C(F)(F)F)c4)ccc3=O)n2)cc1	-4	1	-4.4*	2
Cn1c(=O)c(NCCc2ccccc2)c2c3c(cccc31)C(=O)c1ccccc1-2	11	-12	-11*	-2
Cc1cc(C)nc(NC(=O)c2ccc(C)c([N+](=O)[O-])c2)n1	-3	-6	0.14	-6
Fc1ccc(CSc2nnc(Cc3sc(-c4ccccc4)nc3-c3ccccc3)o2)cc1	-28	-30	0.67	-2
CC(C)c1onc(C(=O)N2CCN(Cc3ccccc3)CC2)c1[N+](=O)[O-]	/	/	0.037	/
CC(CO)Nc1nc(SCc2ccccc2)nc2sc3c(c12)CCC3 (centres undefined)	/	-15	-1.6	/
O=C(CN1CCN(S(=O)(=O)c2ccc(F)cc2)CC1)Nc1ccc(Cl)c(C(F)(F)F)c1	/	1	/	/
C=CCNC(=O)c1onc(CSc2cccc(OC)c2)c1C(=O)O	/	-2	0.62	/
CC1CCN(C(=O)/C(=C/c2ccccc2Cl)c2ccccc2)CC1	9	7	-9.1*	1
COc1ccc(N2C(=O)[C@@H]3[C@H](C2=O)[C@H]2c4ccccc4C=CN2[C@@H]3C(=O)Nc2ccccc2)cc1	14	-6	-3.2	0
CCOC(=O)c1c(N2C(=O)C3C4C=CC(C4)C3C2=O)sc2c1CCC(C)C2 (centres undefined)	0	/	/	-5
S=C(NCc1cccs1)Nc1cccc(Cl)c1	16	43	-1.1	-5
O=C(COC(=O)c1cccs1)Nc1nc(-c2ccccc2)cs1	-10	/	/	11
COc1ccc(CC(=O)Nc2ccc3c(c2)CCC3)cc1OC	65*	13	-0.78	-6
CC(C)C(CCNC(=O)CC(Cc1ccccc1)c1ccco1)c1ccco1 (centres undefined)	/	0	-6.8*	/
CCC1S/C(=C(\C#N)C(=O)NCc2ccco2)N(c2ccc(Br)cc2)C1=O (centres undefined)	-5	-1	-5.4*	-2
COc1ccccc1NS(=O)(=O)c1ccc(NC(=O)CCNC(=O)c2ccco2)cc1	-2	5	0.023	68*
NC(=O)CCC(NS(=O)(=O)c1ccc(Cl)cc1)C(=O)NCc1ccccc1 (centres undefined)	-8	/	/	-1
Cc1cc(NC(=O)c2cc(C(C)C)on2)nn1Cc1ccc(Cl)cc1	45	-13	-7.1*	-1
O=c1[nH]c(=O)n(C2CCCCCC2)c(O)c1C=NCc1ccc(F)cc1	8	-10	-6.7*	-3
SMILES	Mac1 fbg inh	E coli WT exp	Cav32 inh	Mac1 fbg enh
C=CCn1c(SCC(=O)NCc2ccccc2)nnc1-c1ccccc1O	1	11	0.3	3
CCn1c(-c2ccc(F)cc2)cnc1SCC(=O)N1CCCCC1C (centres undefined)	11	2	-0.73	-2
Cc1ccc(C)c(C(=O)COC(=O)c2cc([N+](=O)[O-])ccc2NCCO)c1	1	/	/	3
Cc1nc2cc(-c3ccsc3-n3c(C)ccc3C)[nH]n2c(=O)c1Cl	89	2	-4.7*	-6
CCC(=O)N1N=C(c2c(-c3ccccc3)c3cc(Cl)ccc3[nH]c2=O)CC1c1ccco1 (centres undefined)	-22	/	/	75
CCN(C(=O)CSc1ncccc1C(=O)OC(C)C)c1cccc(C)c1	-8	-4	-5.6*	-3
CCCn1nc([N+](=O)[O-])c(C(C#N)c2nc3ccccc3o2)c(Cl)c1=O (centres undefined)	99*	/	/	-8
